# Data taken from the supplement of paper PMC7366291.
# Structures can show the parent of a compound that is named as a salt. ± gives the standard deviation or the standard deviation of the averaged measurements.
# Legend:
# Settings in all cases: 25 µM; exposure: 24-48 hpf
# [1] = tested on: Danio rerio Tg(wt1b:EGFP) embryo, pronephros; assay: glomerular separation, fold change vs DMSO control; higher = glomeruli further apart (abnormal)
# Method in brief: (§1)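 Features are reported as fold changes against the mean of same-day DMSO-treated embryos. Before that, values more than 2 SD away from the feature mean were excluded. The embryos, dechorionated Tg(wt1b:EGFP) zebrafish, had been exposed from 24 to 48 hpf at 28.5°C to 25 μM compound in 0.5% DMSO in HEPES-buffered E3 with 0.003% PTU, and distances and angles came from 16 manually set points on maximum projections of dorsal pronephros images in Fiji.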
# [2] = tested on: Danio rerio Tg(wt1b:EGFP) embryo, pronephros; assay: glomerular width (mean of left and right), fold change vs DMSO control; higher = wider glomerulus
# Method in brief: as §1
# [3] = tested on: Danio rerio Tg(wt1b:EGFP) embryo, pronephros; assay: fraction of imaged embryos annotated as normal kidney; higher = less nephrotoxic; extreme values may be limits of the assay
# Method in brief: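 Dechorionated Tg(wt1b:EGFP) zebrafish embryos were incubated with 25 μM compound in 0.5% DMSO, 5 mM HEPES-buffered E3 and 0.003% PTU from 24 to 48 hpf at 28.5°C. Pronephroi were then imaged by widefield fluorescence, and the fraction of embryos per treatment assigned by hand to the normal-kidney category is given.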
# [4] = tested on: Danio rerio Tg(wt1b:EGFP) embryo, pronephros; assay: pronephric angle neck segment to proximal convoluted tubule (mean of left and right), fold change vs DMSO control; higher = larger pronephric angle
# Method in brief: as §1
SMILES,glomerular separation [1],glomerular width [2],fraction of imaged embryos annotated as normal kidney [3],pronephric angle neck segment [4]
CCC(=O)OCC(=O)[C@@]1(OC(=O)CC)[C@H](C)C[C@H]2[C@H]3[C@H]([C@@H](O)C[C@@]21C)[C@@]1(C)C=CC(=O)C=C1C[C@H]3Cl [Alclometasone dipropionate],1.33 ± 0.61,1.23 ± 0.026,0.333,1.0427 ± 2.1e-05
CC(=O)OCC(=O)[C@@]12OC3(CCCC3)O[C@@H]1C[C@H]1[C@@H]3CCC4=CC(=O)C=C[C@]4(C)[C@@]3(F)[C@@H](O)C[C@@]12C [Amcinonide],1.06 ± 0.48,1.22 ± 0.14,0.417,1.01 ± 0.019
CN1CCCC(n2nc(Cc3ccc(Cl)cc3)c3ccccc3c2=O)CC1 (stereo not drawn) [Azelastine hydrochloride],0.737 ± 0.21,0.885 ± 0.04,1,1.11 ± 0.024
CCOC(=O)OC(C)OC1=C(C(=O)Nc2ccccn2)N(C)S(=O)(=O)c2ccccc21 (stereo not drawn) [Ampiroxicam],0.796 ± 0.29,1.1 ± 0.027,1,0.963 ± 0.018
CCOC(=O)c1ccc(OC(=O)CCCCCNC(=N)N)cc1 [Gabexate mesilate],0.986 ± 0.37,0.986 ± 0.011,0.8,0.961 ± 0.013
CS(=O)(=O)c1ccc(C2=C(c3ccccc3)C(=O)OC2)cc1 [Rofecoxib],0.981 ± 0.22,0.974 ± 0.11,1,0.969 ± 0.024
CN(CCOc1ccc(CC2SC(=O)NC2=O)cc1)c1ccccn1 (stereo not drawn) [Rosiglitazone Hydrochloride],1.04 ± 0.39,0.964 ± 0.03,0.833,0.9727 ± 0.0063
C[C@@H](c1ncncc1F)[C@](O)(Cn1cncn1)c1ccc(F)cc1F [Voriconazole],0.875 ± 0.21,1.02 ± 0.015,0.5,1.01 ± 0.027
Nc1ccccc1S(N)(=O)=O [2-Aminobenzenesulfonamide],0.99 ± 0.24,1.02 ± 0.072,0.917,1.052 ± 0.00059
CNC(=C[N+](=O)[O-])NCCSCc1ccc(CN(C)C)o1 [Ranitidine hydrochloride],0.923 ± 0.34,0.941 ± 0.074,0.667,1.1 ± 0.051
CN(C)CCOC1=Cc2ccccc2Sc2ccc(Cl)cc21 [Zotepine],0.933 ± 0.24,0.983 ± 0.065,0.75,1.08 ± 0.11
O=S(=O)(O)CCS [Mesna],0.716 ± 0.21,1.07 ± 0.057,1,1.07 ± 0.047
O=c1cc(-c2ccc(O)c(O)c2)oc2cc(O)cc(O)c12 [Luteolin],0.869 ± 0.36,0.9662 ± 0.004,0.917,0.999 ± 0.006
C=C1/C(=C\C=C2/CCC[C@]3(C)[C@@H]([C@H](C)/C=C/[C@@H](O)C4CC4)CC[C@@H]23)C[C@@H](O)C[C@@H]1O [Calcipotriene],1.01 ± 0.34,1.06 ± 0.012,0.75,0.89787 ± 0.00058
O=c1[nH]cnc2c1ncn2[C@H]1CC[C@@H](CO)O1 [Didanosine],1.24 ± 0.56,1.06 ± 0.052,0.7,0.972 ± 0.041
CNCC[C@@H](Oc1cccc2ccccc12)c1cccs1 [(R)-Duloxetine hydrochloride],1.15 ± 0.49,1.046 ± 0.0076,1,0.986 ± 0.044
CNCCC=C1c2ccccc2CCc2ccccc21 [Nortriptyline hydrochloride],1.04 ± 0.35,0.9614 ± 0.0024,0.833,1.03 ± 0.011
CC(=O)[C@H]1CC[C@H]2[C@@H]3CC=C4C[C@@H](O)CC[C@]4(C)[C@H]3CC[C@]12C [Pregnenolone],1.31 ± 0.74,1.14 ± 0.018,0.583,0.999 ± 0.16
O=C(O)Cc1sc(-c2ccccc2)nc1-c1ccc(Cl)cc1 [Fentiazac],6.56 ± 3.2,0.503 ± 0.018,0,1.75 ± 0.059
Nc1nc2[nH]cc(CCc3ccc(C(=O)N[C@@H](CCC(=O)O)C(=O)O)cc3)c2c(=O)[nH]1 [Pemetrexed disodium],0.831 ± 0.39,1.08 ± 0.041,0.833,0.972 ± 0.057
C[N+]1(C)CCC(OC(=O)C(O)(c2ccccc2)C2CCCC2)C1 (stereo not drawn) [Glycopyrrolate],1.14 ± 0.48,1.02 ± 0.055,0.583,1.06 ± 0.028
Oc1ccc(C2CNCCc3c2cc(O)c(O)c3Cl)cc1 (stereo not drawn) [Fenoldopam],0.757 ± 0.32,1.01 ± 0.038,0.917,0.979 ± 0.053
CN1CCC(=C2c3ccccc3CCc3cccnc32)CC1 [Azatadine maleate],1.11 ± 0.32,0.9513 ± 0.00027,1,0.99 ± 0.037
Cc1cn([C@H]2C=C[C@@H](CO)O2)c(=O)[nH]c1=O [Stavudine],0.929 ± 0.3,0.874 ± 0.0014,1,0.9729 ± 0.00098
NC1CCN(c2c(F)cc3c(=O)c(C(=O)O)cn(C4CC4)c3c2Cl)C1 (stereo not drawn) [Clinafloxacin],1.2 ± 0.45,1.03 ± 0.087,1,0.962 ± 0.038
Cc1cc(CC(=O)O)n(C)c1C(=O)c1ccc(Cl)cc1 [Zomepirac sodium salt],0.83 ± 0.4,0.811 ± 0.033,0.273,1.23 ± 0.062
C=C(NC(=O)C(=C)NC(=O)c1csc(C2=N[C@@H]3c4csc(n4)[C@H]4NC(=O)c5csc(n5)[C@H]([C@](C)(O)[C@@H](C)O)NC(=O)[C@H]5CSC(=N5)/C(=C/C)NC(=O)[C@H]([C@@H](C)O)NC(=O)c5csc(n5)[C@]3(CC2)NC(=O)[C@H](C)NC(=O)C(=C)NC(=O)[C@H](C)NC(=O)[C@H]([C@@H](C)CC)N[C@@H]2C=Cc3c([C@H](C)O)cc(nc3[C@H]2O)C(=O)O[C@@H]4C)n1)C(N)=O [Thiostrepton],1.02 ± 0.32,1.02 ± 0.056,0.917,1.01 ± 0.12
